Structures are written as SMILES. Activity calls are given as the source filed them.

Assay [1] relates to Plasmodium falciparum Sir2 (PF13_0152, Sir2A). The experiment in a line: Plasmodium falciparum Sir2A binding compounds – biochemical, small-molecule microarray, 635 nm fluorescence, primary screen (AID 1098).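 Further: score merges spot fluorescence intensity with its signal-to-noise ratio.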 Particulars: fluorescence 635 nm, higher = more signal.
Assay [2] in a line: probe aDKK1 binding to arrayed compounds – biochemical, biotinylated probe, 635/667 nm fluorescence, primary screen (AID 1099).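 Further: score merges 667nm spot fluorescence with signal to noise across triplicate slides.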 Particulars: small-molecule microarray, higher = more signal.
Assay [3] can be described thus: probe aCHRDL2 binding to arrayed compounds – biochemical, biotinylated probe, 635/667 nm fluorescence, primary screen (AID 1100). Particulars: small-molecule microarray, higher = more signal.
A short description of assay [4]: change in splice reporter luminescence, either direction, cell-based, HEK293, spliceosome inhibition project, primary screen (AID 1101).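 Further: HEK293 cells carrying a splicing-competent luciferase reporter gene; test concentration not given here.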 Particulars: HEK293 splicing luciferase reporter, 24 h, higher = more signal, called active from +8 up or from −8 down. For orientation: Reporter assays use an easily measured gene product as a stand-in for the process of interest.

The target of assay [5] is Fibroblast growth factor 10 (Homo sapiens) (UniProt O15520). Description: compounds binding fibroblast growth factor 10 – biochemical, small-molecule microarray, 635 nm fluorescence, primary screen (AID 1102). The following applies: FGF10 binding, fluorescence 635 nm, higher = more signal.
Chain of Fibroblast growth factor 10 (Homo sapiens) (O15520 whole entry, looked up): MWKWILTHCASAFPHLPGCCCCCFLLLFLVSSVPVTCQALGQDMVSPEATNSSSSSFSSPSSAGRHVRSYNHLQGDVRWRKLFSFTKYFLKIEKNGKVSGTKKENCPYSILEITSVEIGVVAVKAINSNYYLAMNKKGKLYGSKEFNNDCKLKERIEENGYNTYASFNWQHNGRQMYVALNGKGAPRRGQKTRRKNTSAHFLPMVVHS
The test system of assay [6] is glycogen synthase kinase-3 (GSK3A per assay name; protocol says GSK3B). Description: compounds binding glycogen synthase kinase-3 – biochemical, small-molecule microarray, 635 nm fluorescence, GSK3A, primary screen (AID 1103). Further: the record names both GSK3A and GSK3B. The following applies: fluorescence 635 nm, higher = more signal.
For assay [7], the target named is Epidermal growth factor receptor (Homo sapiens) (UniProt P00533). The experiment in a line: compounds binding epidermal growth factor receptor – biochemical, small-molecule microarray, 635 nm fluorescence, primary screen (AID 1104).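 Further: score merges 667 nm emission intensity with spot signal to noise over triplicate slides.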 Particulars: EGFR binding, higher = more signal.
Chain of Epidermal growth factor receptor (Homo sapiens) (P00533 whole entry, looked up): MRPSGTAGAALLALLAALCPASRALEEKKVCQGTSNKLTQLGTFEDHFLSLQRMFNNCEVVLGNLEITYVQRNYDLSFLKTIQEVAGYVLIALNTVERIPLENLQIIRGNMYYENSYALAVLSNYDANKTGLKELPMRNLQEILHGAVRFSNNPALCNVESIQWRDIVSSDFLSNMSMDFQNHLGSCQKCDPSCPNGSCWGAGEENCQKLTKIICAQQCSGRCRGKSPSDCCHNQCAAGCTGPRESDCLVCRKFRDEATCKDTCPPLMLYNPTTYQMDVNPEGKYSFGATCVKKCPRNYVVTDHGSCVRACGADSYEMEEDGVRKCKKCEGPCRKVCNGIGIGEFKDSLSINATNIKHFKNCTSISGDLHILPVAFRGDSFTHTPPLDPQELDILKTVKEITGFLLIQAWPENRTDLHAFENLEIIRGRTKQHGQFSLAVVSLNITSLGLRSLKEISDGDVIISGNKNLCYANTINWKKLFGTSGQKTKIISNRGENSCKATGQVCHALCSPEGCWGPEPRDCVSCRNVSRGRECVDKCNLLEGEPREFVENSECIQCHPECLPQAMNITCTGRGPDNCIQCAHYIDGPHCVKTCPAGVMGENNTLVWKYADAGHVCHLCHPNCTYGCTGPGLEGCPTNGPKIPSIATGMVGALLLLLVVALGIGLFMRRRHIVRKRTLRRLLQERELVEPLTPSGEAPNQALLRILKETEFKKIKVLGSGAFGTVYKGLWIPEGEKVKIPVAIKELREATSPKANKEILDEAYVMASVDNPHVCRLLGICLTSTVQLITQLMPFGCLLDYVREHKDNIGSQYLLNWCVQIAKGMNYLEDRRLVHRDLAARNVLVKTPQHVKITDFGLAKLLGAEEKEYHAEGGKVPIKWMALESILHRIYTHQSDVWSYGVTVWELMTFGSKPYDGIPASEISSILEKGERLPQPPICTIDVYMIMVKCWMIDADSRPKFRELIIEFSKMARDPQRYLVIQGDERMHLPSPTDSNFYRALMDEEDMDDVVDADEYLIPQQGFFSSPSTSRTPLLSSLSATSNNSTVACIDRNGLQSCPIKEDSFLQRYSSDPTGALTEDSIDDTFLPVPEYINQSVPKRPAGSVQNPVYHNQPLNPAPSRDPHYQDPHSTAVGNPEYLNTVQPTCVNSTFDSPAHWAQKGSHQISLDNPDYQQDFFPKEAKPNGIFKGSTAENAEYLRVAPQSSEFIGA
In assay [8] the target is Follistatin-related protein 3 (Homo sapiens) (UniProt O95633). The experiment in a line: compounds binding follistatin-related protein 3 – biochemical, small-molecule microarray, 635 nm fluorescence, primary screen (AID 1105).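 Further: score merges emission near 667 nm and signal to noise per printed spot across three slides.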 Particulars: FSTL3 binding, higher = more signal.
Chain of Follistatin-related protein 3 (Homo sapiens) (O95633 whole entry, looked up): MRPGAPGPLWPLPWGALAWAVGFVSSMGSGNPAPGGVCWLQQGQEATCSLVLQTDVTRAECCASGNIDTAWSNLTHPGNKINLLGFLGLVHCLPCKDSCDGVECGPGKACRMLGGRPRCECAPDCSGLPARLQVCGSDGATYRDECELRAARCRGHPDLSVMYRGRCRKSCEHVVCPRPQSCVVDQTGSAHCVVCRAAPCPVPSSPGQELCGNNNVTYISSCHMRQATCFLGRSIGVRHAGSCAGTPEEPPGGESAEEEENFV
Assay [9] deals with Dickkopf-related protein 1 (Homo sapiens) (UniProt O94907). Description: small molecules binding DKK1 protein – biochemical, small-molecule microarray, 635 nm fluorescence scan, primary screen (AID 1106).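 Further: score merges emission near 667 nm with signal to noise over three replicate slides.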 Particulars: higher = more signal.
Chain of Dickkopf-related protein 1 (Homo sapiens) (O94907 whole entry, looked up): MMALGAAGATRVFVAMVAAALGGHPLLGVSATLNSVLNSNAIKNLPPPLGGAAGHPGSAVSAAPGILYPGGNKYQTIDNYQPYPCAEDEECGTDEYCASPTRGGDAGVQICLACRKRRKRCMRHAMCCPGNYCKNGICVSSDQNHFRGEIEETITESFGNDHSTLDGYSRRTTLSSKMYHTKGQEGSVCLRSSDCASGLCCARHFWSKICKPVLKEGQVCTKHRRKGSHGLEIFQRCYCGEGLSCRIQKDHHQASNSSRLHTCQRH
The test system of assay [10] is Inhibin beta A chain (activin A). The experiment in a line: small molecules binding activin A – biochemical, small-molecule microarray, 635 nm fluorescence scan, primary screen (AID 1107).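 Further: mouse activin A protein probed at 4.33 µg/mL on printed slides; score merges bound-protein fluorescence near 667 nm with spot signal-to-noise.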 Particulars: INHBA, higher = more signal.
The subject of assay [11] is Human papillomavirus type 1a protein E7 (residues 44-93). Description: small molecules binding HPV E7 44-93 – biochemical, small-molecule microarray, residues 44-93, 635 nm fluorescence, primary screen (AID 1108).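 Further: E7 fragment applied at 1 µg/mL in TBST for 1 h at 4 C; score combines spot fluorescence with its signal to noise ratio.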 The following applies: fluorescence 635 nm, higher = more signal.
A short description of assay [12]: hepatitis C replication reporter changes, two-sided – Huh7 cells, luciferase reporter, HCV replication inhibitor project, primary screen (AID 1109).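 Further: huh7 hepatoma cells harbouring a luciferase neomycin HCV replicon reporter; luciferase luminescence as measure of HCV replicon replication; test concentration not given here.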 Particulars: Huh7 HCV replicon luciferase reporter, 48 h; higher = more signal.
The target of assay [13] is Left-right determination factor 2 (Homo sapiens) (UniProt O00292). Description: small molecules binding LEFTY2 protein – biochemical, small-molecule microarray, 635 nm fluorescence scan, primary screen (AID 1110). Particulars: higher = more signal.
Chain of Left-right determination factor 2 (Homo sapiens) (O00292 whole entry, looked up): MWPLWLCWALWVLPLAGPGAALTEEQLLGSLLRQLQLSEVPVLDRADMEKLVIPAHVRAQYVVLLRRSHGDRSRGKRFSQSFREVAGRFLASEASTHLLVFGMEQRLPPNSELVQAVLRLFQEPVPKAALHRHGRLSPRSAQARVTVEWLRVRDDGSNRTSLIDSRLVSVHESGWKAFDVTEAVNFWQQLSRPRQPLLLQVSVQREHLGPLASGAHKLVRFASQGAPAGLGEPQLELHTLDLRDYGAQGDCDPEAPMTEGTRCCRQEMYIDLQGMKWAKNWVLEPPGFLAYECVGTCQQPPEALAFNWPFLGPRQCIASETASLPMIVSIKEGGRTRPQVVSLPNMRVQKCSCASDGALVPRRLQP
Assay [14] has as its target Calmodulin-1 (Homo sapiens) (UniProt P0DP23). Description: small molecules binding calmodulin-1 with EGTA – biochemical, small-molecule microarray, Cy5-labelled CALM1, profiling panel (AID 1111).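 Further: labelled calmodulin applied in Tris saline Tween buffer holding calcium plus EGTA and DTT.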 Particulars: Cy5-CALM1 binding fluorescence, higher = more signal.
Assay [15] shares this target. The experiment in a line: small molecules binding Ca-loaded calmodulin-1 – biochemical, small-molecule microarray, Cy5-labelled CALM1, plus calcium, artefact control for SMM control-protein annotation, profiling panel (AID 1112).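 Further: score merges spot fluorescence with signal to noise from triplicate slides.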 Particulars: Cy5-CALM1 binding fluorescence, higher = more signal.
Assay [16] is described as follows: probe aWnt5a binding to arrayed compounds – biochemical, biotinylated probe, 635/667 nm fluorescence, primary screen (AID 1113).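 Further: score merges 667 nm fluorescence intensity with signal-to-noise per printed feature.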 The following applies: small-molecule microarray, higher = more signal.
The nature of assay [17]: probe aShh binding to arrayed compounds – biochemical, biotinylated probe, 635/667 nm fluorescence, primary screen (AID 1114).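 Further: probe is biotin-labelled aShh protein from a stem cell growth factor screen; measures binding of labelled protein to compounds printed on the slide; score merges feature fluorescence at 667 nm with signal-to-noise.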 The following applies: small-molecule microarray, higher = more signal.
Assay [18] in a line: probe aNog binding to arrayed compounds – biochemical, biotinylated probe, 635/667 nm fluorescence, primary screen (AID 1115).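 Further: probe is biotinylated aNog protein used at 0.15 µg/mL for 1 h at 4 C; z-score combines 667 nm fluorescence of each spot with its signal to noise.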 The following applies: small-molecule microarray, higher = more signal.
The target of assay [19] is Torsin-1A-interacting protein 1 (Homo sapiens) (UniProt Q5JTV8). Description: compound microarray binding of lysate hLAP1 – cell lysate, small-molecule microarray, COS7 lysate, 635/667 nm fluorescence, primary screen (AID 1116). The following applies: 635 nm fluorescence, higher = more signal.
Chain of Torsin-1A-interacting protein 1 (Homo sapiens) (Q5JTV8 whole entry, looked up): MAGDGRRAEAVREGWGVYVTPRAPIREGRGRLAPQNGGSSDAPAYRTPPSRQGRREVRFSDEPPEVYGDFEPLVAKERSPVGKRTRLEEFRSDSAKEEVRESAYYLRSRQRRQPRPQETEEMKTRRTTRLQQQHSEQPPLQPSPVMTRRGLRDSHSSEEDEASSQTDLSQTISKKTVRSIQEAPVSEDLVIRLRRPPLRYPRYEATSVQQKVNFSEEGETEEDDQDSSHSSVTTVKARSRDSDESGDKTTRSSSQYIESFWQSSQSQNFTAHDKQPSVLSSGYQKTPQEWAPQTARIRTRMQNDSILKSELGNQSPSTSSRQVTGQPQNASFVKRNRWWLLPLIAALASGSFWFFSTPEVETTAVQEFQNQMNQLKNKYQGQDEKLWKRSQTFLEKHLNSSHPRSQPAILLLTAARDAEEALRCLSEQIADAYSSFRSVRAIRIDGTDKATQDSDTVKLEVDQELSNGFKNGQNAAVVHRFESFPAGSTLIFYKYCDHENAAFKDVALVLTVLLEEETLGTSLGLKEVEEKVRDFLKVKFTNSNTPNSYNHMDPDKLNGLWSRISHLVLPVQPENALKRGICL
The target of assay [20] is Alpha-bungarotoxin (Bungarus multicinctus) (UniProt P60615). The experiment in a line: compounds binding labelled alpha-BTX control protein – biochemical, small-molecule microarray, Alexa647 label, 635/667 nm fluorescence, artefact control for SMM control protein annotation, profiling panel (AID 1117). The following applies: alpha-BTX-A647 binding fluorescence, higher = more signal.
Chain of Alpha-bungarotoxin (Bungarus multicinctus) (P60615 whole entry, looked up): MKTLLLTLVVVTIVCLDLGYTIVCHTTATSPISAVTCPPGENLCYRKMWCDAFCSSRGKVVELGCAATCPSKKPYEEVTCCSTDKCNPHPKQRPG

Regarding `CC(C)C(=C=CC[C@H](O)c1ccc(OCCO)cc1)C[C@H](O)COCc1ccccc1`, the composite z-score in assay [1] was 1.12; in assay [2], -0.0067; in [3] it was -0.226; in assay [5], 0.498; in assay [6] it was 0.653; in assay [7], -0.445. In addition, the composite z-score in [8] was 0.421; in assay [9], 0.141; in assay [10], 1.42; in [11], 0.162; in assay [13], -0.022; in assay [14], 0.59. Besides, the composite z-score in [15] was -0.627; in [16] it was -0.0403; in assay [17], 0.0469; in assay [18], 0.217; in [19], 0.833; in [20], 1.07. For the same molecule, the figures for the z-score in [4] and in [12] were -0.642 (inactive) and -1.87, respectively.

Regarding `COCCOC(=O)N1C(=O)[C@@]2(c3cc(C#CC4(O)CCCCCC4)ccc31)[C@H](c1ccccc1OCCO)N1[C@H](c3ccccc3)[C@H](c3ccccc3)OC(=O)[C@H]1[C@@H]2C(=O)Nc1nc2ccccc2s1`, the composite z-score is 0.81 in [1]; 0.55 in assay [2]; 0.65 in assay [3]; 0.989 in assay [5]; 1.23 in assay [6]; 0.45 in assay [7]. Further, the composite z-score in [8] was determined as 1.07; in assay [9], 0.816; in assay [10], 0.995; in assay [11] it was 0.425; in assay [13] it was 0.636; in assay [14] it was 1.59. The composite z-score in assay [15] turned out to be 0.941; in [16], 0.0317; in [17] it was 0.275; in assay [18] it was 0.182; in assay [19] it was 1.46; in assay [20], 2.25. Besides, the z-score in assay [4] was -0.318 (inactive); in assay [12], -1.51.

`C=CCNC(=O)[C@H]1[C@@H]2C(=O)O[C@@H](c3ccccc3)[C@@H](c3ccccc3)N2[C@@H](c2ccccc2OCCO)[C@]12C(=O)N(C(=O)OCCOC)c1ccc(C#CCCO)cc12`: the composite z-score in assay [1] came to 0.745; in assay [2] it was 1.73; in [3], 0.981; in assay [5], 1.35; in assay [6], 1.2; in [7] it was 0.843. The composite z-score was 1.24 in assay [8]; 0.983 in assay [9]; 1.01 in assay [10]; 0.188 in assay [11]; 1.06 in [13]; 1.78 in assay [14]. For the same molecule, the composite z-score amounted to 1.08 in assay [15]; 0.0722 in [16]; 0.715 in assay [17]; 1.23 in assay [18]; 0.985 in assay [19]; 0.581 in assay [20]. The z-score is -0.485 (inactive) in [4] and -2.5 in [12].

As to `CC(C)(C)OC(=O)CC[C@@]12N=C(c3ccc(OCCCO)cc3)O[C@@H]1c1ccccc1N(Cc1ccccc1)C2=O`, the composite z-score in [1] was 0.727; in assay [2] it was 0.692; in assay [3] it was 1.05; in assay [5] it was 0.732; in [6], 1.19; in assay [7], -0.244. The composite z-score in [8] is 0.51; in assay [9], 0.117; in [10] it was 1.14; in [11] it was -0.0568; in [13], -0.202; in [14] it was 0.61. The composite z-score was 0.621 in [15]; -0.0327 in assay [16]; 0.138 in assay [17]; 0.943 in assay [18]; 0.786 in assay [19]; 1.36 in assay [20]. The z-score in assay [4] was -0.00084 (inactive); in assay [12], -2.38.

`CCCCCN1CC=CC23O[C@@H]4/C=C\CCC(C)OC(=O)C4[C@H]2C(=O)N(CCCO)[C@@H]3C1=O` (stereo not given in full): the composite z-score in assay [1] is 0.936; in assay [2], -0.212; in assay [3], 0.183; in assay [5] it was -0.753; in assay [6], -0.723; in [7] it was -1.36. Further, the composite z-score in assay [8] was -1.24; in [9], -0.543; in assay [10] it was 0.797; in assay [11], -0.93; in [13], -1.15; in assay [14] it was -1.35. The composite z-score in assay [15] is 0.0216; in assay [16] it was -0.194; in [17], -0.2; in [18], -0.0511; in assay [19], 1.99; in assay [20], 2.69. Moreover, the z-score was -0.246 (inactive) in [4] and -0.333 in assay [12].

Values taken from PubChem BioAssay.
